Results as given in PubChem BioAssay (Tox21).
Where “and” joins values, the source holds several entries; their conditions need not be identical. Equal entries are not always repeated. Results filed as inconclusive are left out. Entries that show only a call come without a potency. Unmarked numbers belong to inactive results. Calls of active or inactive are those of the source. Calls follow the shape of the dose curve; as a rule, active = well fitted curve in the direction sought with a large enough effect in the repeat runs; inconclusive = weak or mixed curves; inactive = no such curve, though single readings can be large; an effect the other way counts as inactive or inconclusive. Positions of bridges follow the written chain, without caps; N, C: chain ends. Non-standard residues stand in square brackets, D forms with d. Residues, ends and D or L forms follow the SMILES beside them. *: point of attachment. Dab(CH2SO3H) = N[C@@H](CCNCS(=O)(=O)O)C(=O)O; X3 = CC[C@@H](C)CCCCC(=O)*; Dab = NCC[C@H](N)C(=O)O

How the values were obtained:
[1] = molecular target: Nuclear receptor subfamily 1 group I member 2 (Rattus norvegicus) (UniProt Q9R1A7); experiment: Rat pregnane X receptor (rPXR) activation by small molecules, qHTS assay (AID 1346983); details: rPXR luciferase reporter cells, One-Glo luminescence, 24 h; max activation: stronger effect = higher value; also: nearly all actives have a fitted effect of over 20% in size; also: potency is read from the fitted curve at half-maximal effect
Method in brief: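 Cell-based rPXR luciferase reporter assay, 2,000 cells per well, rested 5hr at 37 C before compound addition in DMSO, then 24 hr at 37 C. One-Glo reagent was added and luminescence read after 30 min at room temperature.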

[2] = molecular target: Nuclear receptor subfamily 1 group I member 2 (Homo sapiens) (UniProt O75469); experiment: CYP3A4 induction through human pregnane X receptor (PXR) by small molecules, qHTS assay (AID 1346984); also: nearly all actives have a fitted effect of over 40% in size
Method in brief: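 Steps: seed DPX-2 cells, 5 hr at 37C; pin-transfer compounds; 24 hr at 37C; add Luciferin-IPA (3uM final), 3 hr at 37C; add One-Glo, 30 min RT; read luminescence.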

[3] = molecular target: Nuclear receptor subfamily 1 group I member 2 (Homo sapiens) (UniProt O75469); experiment: Human pregnane X receptor (PXR) activation by small molecules, qHTS assay (AID 1346985); also: nearly all actives have a fitted effect of over 40% in size; also: potency is read from the fitted curve at half-maximal effect
Method in brief: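 DPX-2 cells (HepG2 co-transfected with a PXR response element and a CYP3A4-promoter luciferase construct) were seeded at 2,000 per well, rested 5 hr at 37C, then exposed to DMSO-dissolved compounds for 24 hr. Activation was read as luciferase luminescence.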

Chain of Nuclear receptor subfamily 1 group I member 2 (Rattus norvegicus) (Q9R1A7 whole entry, looked up): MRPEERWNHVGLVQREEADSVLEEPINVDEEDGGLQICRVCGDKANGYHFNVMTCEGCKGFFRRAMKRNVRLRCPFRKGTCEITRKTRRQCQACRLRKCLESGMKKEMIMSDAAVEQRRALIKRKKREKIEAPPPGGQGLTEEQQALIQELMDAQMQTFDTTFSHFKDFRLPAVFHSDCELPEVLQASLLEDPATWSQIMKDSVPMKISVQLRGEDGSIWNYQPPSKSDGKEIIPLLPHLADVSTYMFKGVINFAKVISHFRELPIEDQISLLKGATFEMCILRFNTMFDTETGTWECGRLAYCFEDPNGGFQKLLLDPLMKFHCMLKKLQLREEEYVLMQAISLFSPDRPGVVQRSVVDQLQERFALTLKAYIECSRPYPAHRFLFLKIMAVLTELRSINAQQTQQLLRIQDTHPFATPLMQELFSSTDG

Row | Structure (SMILES) | max activation [1] | Potency [2] | Potency [3] | Potency [1]
1 | NC(=S)NS(=O)(=O)c1ccc(N)cc1 | -1.97% | inactive | inactive | –
2 | CO/N=C(\C(=O)N[C@@H]1C(=O)N2C(C(=O)O)=C(COC(C)=O)CS[C@H]12)c1csc(N)n1 (stereo in doubt) | -7.73% | inactive | inactive | –
3 | CC(C)(O/N=C(\C(=O)N[C@@H]1C(=O)N2C(C(=O)[O-])=C(C[n+]3ccccc3)CS[C@H]12)c1csc(N)n1)C(=O)O | 0.831% | inactive | inactive | –
4 | NC(N)=NCC1COC2(CCCCC2)O1 (configuration not stated) | -2.55% | inactive | inactive | –
5 | Nc1nc(NC2CC2)c2ncn([C@@H]3C=C[C@@H](CO)C3)c2n1 | – | inactive | 7.08 µM (active) | 5.01 µM (active)
6 | COC(=O)C(CN)c1c[nH]c2ccc(OC)cc12 (configuration not stated) | -1.11% | inactive | inactive | –
7 | CC(CNC(=O)c1cccnc1)NC(=O)c1cccnc1 (configuration not stated) | -2.47% | inactive | inactive | –
8 | COc1ccc(/C=C/C(=O)O)cc1 | 1.47% | – | inactive | –
9 | CC(=O)OCC(=O)[C@@]1(O)CC[C@H]2[C@@H]3C[C@H](C)C4=CC(=O)C=C[C@]4(C)[C@H]3[C@@H](O)C[C@@]21C | – | – | inactive | 7.94 µM (active)
10 | C=CC[N@@+]12CC[C@@]34c5ccccc5N5/C=C6/[C@H]7C[C@H]8[C@@]9(CC[N@@+]8(CC=C)C/C7=C/CO)c7ccccc7N(/C=C(/[C@@H](C[C@@H]31)/C(=C\CO)C2)[C@H]54)[C@@H]69 | 3.06% | inactive | inactive | –
11 | CC1CCCCN1CCCOC(=O)c1ccccc1 (configuration not stated) | -7.12% | – | inactive | –
12 | CNC(=O)OCc1cccc(COC(=O)NC)n1 | 8.37% | – | inactive | –
13 | CC[C@H](C)C(=O)O[C@H]1CCC=C2C=C[C@H](C)[C@H](CC[C@@H]3C[C@@H](O)CC(=O)O3)[C@H]21 | – | inactive | inactive | –
14 | O=C1c2ccccc2C(=O)C1c1ccc(F)cc1 | – | – | 12.6 µM (active) | 28.2 µM (active)
15 | C(=C\c1ccncc1)/c1ccccc1 | – | inactive | inactive | –
16 | CSCCC(N)C(=O)O (configuration not stated) | -0.631% | – | inactive | –
17 | Cc1ncc(C[n+]2csc(CCOP(=O)(O)O)c2C)c(N)n1 | -1.3% | – | inactive | –
18 | CCCCC[C@H](O)/C=C/[C@@H]1[C@@H](C/C=C\CCCC(=O)O)[C@@H](O)C[C@H]1O | -3.99% and -0.657% | – | inactive | –
19 | C[N+]1(CCCCC[N+]2(C)CCCC2)CCCC1 | -2.61% | – | inactive | –
20 | CO/N=C(\C(=O)N[C@@H]1C(=O)N2C(C(=O)[O-])=C(C[n+]3cccc4c3CCC4)CS[C@H]12)c1csc(N)n1 | -2.77% | – | inactive | –
21 | CC(=O)NC[C@H]1CN(c2ccc(N3CCOCC3)c(F)c2)C(=O)O1 | -2.66% | – | inactive | –
22 | COc1cc2c(cc1OC)[C@@H](Cc1cc(OC)c(OC)c(OC)c1)[N+](C)(CCCOC(=O)CC/C=C/CCC(=O)OCCC[N+]1(C)CCc3cc(OC)c(OC)cc3[C@H]1Cc1cc(OC)c(OC)c(OC)c1)CC2 (some centres not stated) | -6.15% | – | inactive | –
23 | CS(=O)(=O)c1ccc([C@@H](O)[C@@H](COC(=O)CN)NC(=O)C(Cl)Cl)cc1 | -5.77% | – | inactive | –
24 | CC[C@@H](C)CCCCC(=O)N[C@@H](CCNCS(=O)(=O)O)C(=O)N[C@H](C(=O)N[C@@H](CCNCS(=O)(=O)O)C(=O)N[C@H]1CCNC(=O)[C@H]([C@@H](C)O)NC(=O)[C@H](CCNCS(=O)(=O)O)NC(=O)[C@H](CCNCS(=O)(=O)O)NC(=O)[C@H](CC(C)C)NC(=O)[C@@H](CC(C)C)NC(=O)[C@H](CCNCS(=O)(=O)O)NC1=O)[C@@H](C)O (X3-[Dab(CH2SO3H)]T[Dab(CH2SO3H)][Dab][Dab(CH2SO3H)][dL]L[Dab(CH2SO3H)][Dab(CH2SO3H)]T; lactam 4-C) | -6.38% | – | inactive | –

Row | Structure (SMILES) | max activation [1] | Potency [2] | Potency [3] | Potency [1]
25 | CN(C)CCc1c[nH]c2ccc(Cn3cncn3)cc12 | -1.87% | – | inactive | –
26 | N[C@H](C(=O)O)[C@@H]1CC(Cl)=NO1 | -12.5% | – | inactive | –
27 | COC1=C(OC)C(=O)C(C/C=C(\C)CC/C=C(\C)CC/C=C(\C)CC/C=C(\C)CC/C=C(\C)CC/C=C(\C)CC/C=C(\C)CC/C=C(\C)CC/C=C(\C)CCC=C(C)C)=C(C)C1=O | -2.14% | – | inactive | –
28 | C=CCN1C(=O)C(CC(C)C)NC1=S (configuration not stated) | 12.3% | – | inactive | –
29 | O=S(=O)(O)CC(S)CS (configuration not stated) | -6.49% | – | inactive | –
30 | CC12CCC(C1)C(C)(C)C2=O (configuration not stated) | -2.76% | – | inactive | –
31 | CC/C(=C(/CC)c1ccc(OP(=O)(O)O)cc1)c1ccc(OP(=O)(O)O)cc1 | -1.74% | – | inactive | –
32 | Oc1ccc(Cl)c2c1CCC2 | 0.0185% | – | inactive | –
33 | OCCCNc1ccccc1 | -0.22% | – | inactive | –
34 | CCc1cn([C@H]2C[C@H](O)[C@@H](CO)O2)c(=O)[nH]c1=O | 1.52% | – | inactive | –
35 | Cc1cc(N)c2ccccc2[n+]1CCCCCCCCCC[n+]1c(C)cc(N)c2ccccc21 | -11.7% | – | inactive | –
36 | CC(C)[N+]1(C)[C@@H]2CC[C@H]1CC(OC(=O)C(CO)c1ccccc1)C2 (some centres not stated) | -2.6% | – | inactive | –
37 | CC(C)C[C@@H](NC(=O)[C@@H](O)[C@H](N)Cc1ccccc1)C(=O)O | -7.87% | – | inactive | –
38 | O=P(O)(O)OP(=O)(O)OP(=O)(O)O | -6.54% | – | inactive | –
39 | C[S+](CC[C@H](N)C(=O)O)C[C@H]1O[C@@H](n2cnc3c(N)ncnc32)[C@H](O)[C@@H]1O (some centres not stated) | -2.9% and 0.617% | – | inactive | –
40 | NC(=O)[C@@H]1C[C@]2(NC(=O)NC2=O)c2cc(F)ccc2O1 | -1.76% | – | inactive | –
41 | COc1c(O)cc2c(c1O)[C@@H]1O[C@H](CO)[C@@H](O)[C@H](O)[C@H]1OC2=O | -0.0644% | – | inactive | –
42 | CC(C)(C)C(=O)OCC(=O)[C@H]1CC[C@H]2[C@@H]3CCC4=CC(=O)CC[C@]4(C)[C@H]3CC[C@]12C | -6.33% | – | inactive | –
43 | C[C@@H]1C[C@H]2[C@@H]3C[C@H](F)C4=CC(=O)C=C[C@]4(C)[C@@]3(Cl)[C@@H](O)C[C@]2(C)[C@H]1C(=O)COC(=O)C(C)(C)C | – | – | inactive | 2.82 µM (active)
44 | C[C@@H]1O[C@@H]1P(=O)(O)O | -1.9% | – | inactive | –
45 | CCOc1ccc(NC(=S)Nc2ccc(OCC)cc2)cc1 | -1.61% | – | inactive | –
46 | CNC(=O)C[C@@H](N)C(=O)N[C@@H](C(=O)N[C@@H]1C(=O)N2[C@@H]1SC(C)(C)[C@@H]2C(=O)O)c1ccc(O)cc1 | -2.18% | – | inactive | –
47 | C=CC[N+]1([C@H]2C[C@H]3[C@@H]4CC[C@H]5C[C@H](O)[C@@H](N6CCOCC6)C[C@]5(C)[C@H]4CC[C@]3(C)[C@H]2OC(C)=O)CCCC1 | -2.81% | – | inactive | –
